Experimental findings from ChEMBL document CHEMBL4513146, “CO-ADD screening of Karazin Kharkiv National University (Ukraine) compounds” are described below.

Potency and affinity values are given separately.

What is called Inhibition is the change of the read-out against control, counted positive when it falls.

The test deals with Cryptococcus neoformans. Particulars: Concentration 32 ug.mL-1; ASSAY_TEST Inhibition of Fungal Growth; detection method Resazurin; Absorption (OD600-OD570); plate type 384well; NBS; CORNING #3640.
Take `Cc1cccc(N(Cc2ccc(F)cc2)S(=O)(=O)c2cccn3c(C)nnc23)c1`: the Inhibition was -8.62%.

Regarding `CCc1nnc2c(S(=O)(=O)N(Cc3cccc(C)c3)c3ccc(Cl)cc3)cccn12`, the Inhibition is -3.81%.

With `Cc1cc(C)c(C(=O)CSc2nnc3c(=O)n(-c4ccc(F)c(F)c4)ccn23)cc1C`, the Inhibition is given as -8.7%.

For the compound `CCc1nnc2c(S(=O)(=O)N(Cc3ccccc3F)c3ccc(F)cc3)cccn12`, the Inhibition was -5.43%.

With `COc1ccccc1Cn1c(=O)c2sccc2n2c(=O)n(Cc3c(F)cccc3Cl)nc12`, the Inhibition is listed as -30.55%.

In the case of `COc1cccc(-n2ccn3c(SCC(=O)c4ccc(C)cc4)nnc3c2=O)c1`, the Inhibition is on record as -10.21%.

Turning to `COc1ccc(NC(=O)Cn2nc3ccc(Sc4ccccc4)nn3c2=O)cc1`, the Inhibition is listed as -9.77%.

As to `COc1ccccc1-n1ccn2c(SCC(=O)Nc3ccc(C)cc3Cl)nnc2c1=O`, the Inhibition is -11.35%.

For `Cc1cccc(NC(=O)Cn2c(=O)c3nnc(C(C)C)n3c3ccccc32)c1`, the Inhibition is -17.48%.

Turning to `O=C(Cn1nc2c(N3CCOCC3)nc3ccccc3n2c1=O)NCc1ccccc1Cl`, the Inhibition is -3.24%.

`CCc1ccccc1Sc1nccn2c(=O)n(CC(=O)Nc3cccc(Br)c3)nc12`: the Inhibition is -6.91%.

Take `CCCCn1c(=O)c2sccc2n2c(=O)n(CC(=O)c3ccc(OC)cc3)nc12`: the Inhibition is listed as -36.83%.

On to `COCCCNC(=O)CSc1nnc2c(=O)n(Cc3ccccc3F)ccn12`, for which the Inhibition is on record as -16.33%.

`O=C(Cn1nc2c(Oc3ccccc3)nccn2c1=O)Nc1ccc(F)cc1Cl`: the Inhibition is recorded as -10.04%.

Regarding `C=Cc1ccc(CN(c2ccc(C(C)C)cc2)S(=O)(=O)c2cccn3c(C)nnc23)cc1`, the Inhibition is given as -4.15%.

For `COc1cccc(-n2ccn3c(SCC(=O)c4cc(C)ccc4C)nnc3c2=O)c1`, the Inhibition is on record as -12.08%.

Take `CCOc1ccc(C(=O)CSc2nnc3c(=O)n(-c4ccc(C)c(C)c4)ccn23)cc1`: the Inhibition was -7.55%.

For `O=C(Cn1nc2ccc(SCc3ccc(Cl)cc3)nn2c1=O)Nc1cccc(F)c1`, the Inhibition is given as -11.95%.

`O=c1c2nn(Cc3cccc(F)c3)c(=O)n2ccn1-c1ccccc1`: the Inhibition is listed as -10.61%.

`Cc1ccc(-n2ccn3c(SCC(=O)c4c[nH]c5ccccc45)nnc3c2=O)cc1C`: the Inhibition is reported as -5.1%.

Consider `CC(C)CCn1c(=O)c2ccc(C(=O)NC3CCCCC3)cc2n2c(=O)n(CC#N)nc12`, for which the Inhibition was -17.66%.

For `Cc1nnc2c(SCC(=O)N3CCN(c4ccc(F)cc4)CC3)nc3ccccc3n12`, the Inhibition is recorded as -2.43%.

`O=c1n(Cc2cccc(Cl)c2)nc2ccc(-c3ccccc3)nn12`: the Inhibition was -20.37%.

Regarding `CCc1cccc(C)c1NC(=O)Cn1nc2ccc(SCc3ccc(Cl)cc3)nn2c1=O`, the Inhibition was -13.19%.
